Drawing on publication PMC5540273 (PLoS ONE, 2017), this text covers Kd for 17 compounds.

Bounds are passed on as bounds.

In assay [1] the test system is T1, RSK1(Kin.Dom.2-C-terminal).
T1 construct: gene RPS6KA1

The subject of assay [2] is T2, RSK4(Kin.Dom.2-C-terminal).
T2 construct: gene RPS6KA6
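Further: kd values determined as follow-up on hits from a single-replicate KINOMEscan panel screen.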

For the compound `Fc1ccc(-c2ncn(CCCN3CCOCC3)c2-c2ccccn2)cc1` [SB-211742], the Kd in the assay on PRKCI was > 10000 nM.
On to `CC(C)(C)n1cnc2c(N)ncnc21` [SKF-97359], for which the Kd (in assay [1]; with SgK110) was > 10000 nM throughout.
For the compound `O=C(NCCNc1ccnc(Nc2ccc(F)cc2)n1)Nc1ccccc1F` [GSK1379880], in the assay on PLK1, the Kd is > 10000 nM.
With `CN1c2ccc(CNc3ccc(F)cc3)cc2-c2c(cnn2C)S1(=O)=O`, the Kd in the assay with SGK2 is > 10000 nM.
Regarding `Cc1nnc(-c2ccc3occ(-c4ccc(C(C)O)cc4)c3c2)o1` (stereo not shown), the Kd in the assay on RAF1 was > 10000 nM.
With `c1ccc(-c2cc(-c3c[nH]nc3-c3ccccn3)ccn2)cc1` [GW576604], in the assay on RIPK2, the Kd is 7600 nM.
Take `Cn1ccc2ncnc(Oc3ccc(NC(=O)Nc4ccncc4)c(Cl)c3)c21`: in the assay on STK39, the Kd is > 10000 nM.
Turning to `COc1ccc(COc2cc(-n3cnc4ccccc43)sc2C(N)=O)cc1` [GSK1024304], the Kd was determined as 37 nM with PLK1, 250 nM in the assay with PLK2, 380 nM in the assay with PLK3 and 76 nM in the assay with RIOK2.
Take `Cc1cccc(-c2nc(Nc3ccc4ncsc4c3)c3ccccc3n2)n1` [GW867588]: the Kd in the assay with PRKD1 came to 16 nM; with PRKD2, 22 nM.
As to `O=c1cc(N2CCOCC2)nc2n(Cc3cccc4ccccc34)ccn12` [GSK2333389], in the assay on RET, the Kd was > 10000 nM.
As for `O=C(NCCNc1ccnc(Nc2ccc(F)cc2)n1)c1cc2ccccc2s1` [GSK1379874], the Kd in the assay on TESK1 is > 10000 nM.
`CNc1ncnc2[nH]ncc12` [SKF-18355]: the Kd with ROCK1 came out at 380 nM; with ROCK2, 330 nM.
As to `CN1c2ccc(NCc3ccc(F)cc3)cc2-c2c(cnn2C)S1(=O)=O`, the Kd in assay [2] was > 10000 nM.
Regarding `CCCCCc1nc2c(N)ncnc2n1CCCCC` [SKF-97255], binding with ROCK1 was put at a Kd of 280 nM.
Take `CSc1ccc(-c2cc3ncnc(SCC(=O)O)c3s2)cc1`: the Kd with SRPK2 was > 10000 nM.
With `COc1ccc(Nc2nccc(N3CCC(NC(=O)Nc4cc(C)ccc4C)C3)n2)cc1` (stereo not shown) [GSK1379741], in the assay on STK36, the affinity, expressed as Kd, was 1600 nM. This lies in the single-digit micromolar range.
As to `C[C@@H](Oc1cc(-n2cnc3ccc(NC(=O)NC(C)(C)C)cc32)sc1C(N)=O)c1ccccc1Cl` [GSK346294], the Kd in the assay on PLK1 was 7.3 nM; in the assay on PLK2 it was 77 nM; with PLK3 it was 150 nM.

One may read the Kd as the free concentration of one partner at which half of the binding sites on the other are occupied at equilibrium, for simple one-to-one binding.
